Screening data deposited in PubChem by National Center for Advancing Translational Sciences (NCATS).
TDP1 inh: blocks human tyrosyl-DNA phosphodiesterase 1; Q9NUW8; recombinant TDP1, AlphaScreen DNA substrate cleavage; Potency, µM (doses to about 130 µM), for inactives: at the top dose activity change, negative = inhibition, most hits filed as inhibitors; 350,000 compounds, 0.28% hits; AID 485290; note: potency is the fitted concentration of half-maximal effect; % is set by controls: 0 for no effect and ±100 for the full control effect; nearly all actives have a fitted effect of over 40% in size
Target sequence (Q9NUW8 whole entry, looked up): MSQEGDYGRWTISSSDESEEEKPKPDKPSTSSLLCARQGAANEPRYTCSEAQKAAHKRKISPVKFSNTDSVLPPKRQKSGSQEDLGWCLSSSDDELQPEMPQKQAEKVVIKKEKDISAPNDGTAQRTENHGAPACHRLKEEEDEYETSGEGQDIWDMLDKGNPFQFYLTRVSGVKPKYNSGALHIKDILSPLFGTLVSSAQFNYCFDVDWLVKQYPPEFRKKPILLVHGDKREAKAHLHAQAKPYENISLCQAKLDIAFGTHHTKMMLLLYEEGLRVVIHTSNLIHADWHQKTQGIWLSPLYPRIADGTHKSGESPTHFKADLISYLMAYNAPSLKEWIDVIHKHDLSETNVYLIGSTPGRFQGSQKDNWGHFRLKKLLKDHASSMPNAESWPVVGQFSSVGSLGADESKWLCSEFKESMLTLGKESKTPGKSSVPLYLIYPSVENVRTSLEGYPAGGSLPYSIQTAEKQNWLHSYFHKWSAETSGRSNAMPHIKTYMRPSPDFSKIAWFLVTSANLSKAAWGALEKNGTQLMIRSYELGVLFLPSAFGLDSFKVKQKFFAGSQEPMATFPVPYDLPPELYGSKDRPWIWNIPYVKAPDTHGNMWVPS
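Compounds were preincubated with Tdp1 (1 nM final) for 15 min at room temperature before substrate (15 nM final) started a 5 min reaction; beads (10 ug/ml final) were then added for 10 min before AlphaScreen detection.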
TGFb inhibitor: inhibitors of TGF-b signaling; AID 588855; HepG2 CAGA-GFP TGF-b/SMAD3 reporter, GFP fluorescence, 18 h; TGF-beta stimulated, 500 pg/mL final; Potency, µM (top dose mostly 46.1 µM), inactives show at the top dose activity, negative = inhibition, actives largely listed as inhibitors; 410,000 compounds, 1.2% hits; note: potency is the fitted concentration of half-maximal effect; % is set by controls: 0 for no effect and ±100 for the full control effect; nearly all actives have a fitted effect of over 65% in size
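Cell-based qHTS in HEPG2 carrying a CAGA-GFP Smad reporter; compounds added before 500 pg/mL final TGF-beta, 18 h incubation at 37 degrees C, GFP fluorescence quantified per cell by imaging cytometry.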
TDP1 cell noCPT: qHTS for Inhibitors of human tyrosyl-DNA phosphodiesterase 1 (TDP1): qHTS in cells in absence of CPT; DT40 Tdp1-/- hTDP1 cells, no CPT, ATP luminescence, 48 h; Potency, µM (doses to about 46.2 µM), inactives show at the highest dose activity change, negative = growth inhibition, most hits filed as inhibitors; 420,000 compounds, 15% hits; note: potency is the fitted concentration of half-maximal effect; % is set by controls: 0 for no effect and ±100 for the full control effect; nearly all actives have a fitted effect of over 55% in size
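Camptothecin absent (DMSO only). Human TDP1-complemented DT40 knockout cells, 400 cells/well, 37 °C for minimum 48 hr; ATP measured via CellTiter-Glo, 30 min dark incubation, luminescence.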
IL1B secr inh: blocks inflammasome-driven IL-1 beta release. THP-1 LPS/ATP IL-1B secretion, AlphaLISA, 16 h; hits give low values. activity change, % at 57.5 µM. 360,000 compounds, 4.7% hits. AID 743279; in the data active = activity change below about -50%; inconclusive = mostly about -30% to -49%; note: % is set by controls: 0 for no effect and ±100 for the full control effect
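THP-1 cells pretreated 1 hr with compounds (up to 57.5 uM final), then stimulated with LPS (250 ng/mL final) plus ATP (1.25 mM final); secreted IL-1B measured by AlphaLISA after 16 hr, decreased signal indicating inhibition.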
DT40 TDP1 CPT: DT40-hTDP1 cell growth loss with CPT | 420,000 compounds, 12% hits | chicken DT40 Tdp1-/-;hTDP1 cells + 20 nM CPT, ATP luminescence, 48 h | Potency, µM (series often up to 46.2 µM), without a hit: top-dose activity change, negative = growth inhibition, actives largely listed as inhibitors; note: potency is the fitted concentration of half-maximal effect; % is set by controls: 0 for no effect and ±100 for the full control effect; nearly all actives have a fitted effect of over 55% in size
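Chicken DT40 Tdp1-/- cells stably complemented with human TDP1 were seeded at 400 cells/well in medium containing 20 nM camptothecin, exposed to pin-transferred compounds, and grown at 37 °C for at least 48 hr. Viability was read as ATP luminescence.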
HepG2 tox: counter-screen for TGF-b inhibitors: cytotoxicity in HepG2 cells; HepG2 CAGA-GFP viability, ATP luminescence, 18 h; Potency, µM (doses to about 46.1 µM), for the others: at the highest dose activity change, negative = cytotoxicity, actives largely listed as cytotoxic; 410,000 compounds, 0.76% hits; AID 588856; note: potency is the fitted concentration of half-maximal effect
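CellTiter-Glo luminescence gave cytotoxicity after 18 hours at 37 degrees C. The cells were HepG2 CAGA-GFP in 1% FBS DMEM, stimulated with 500 pg/mL TGF-beta after compound addition. %Activity was normalised to no-cell wells (complete cell-killing) and DMSO (no toxicity), and curves were fitted and classified.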
Active calls of the source: *; ? = inconclusive; / = not tested or not shown; ! = a repeat was not active; [ ] = remark or other dose. Shown are actives, neighbours in structure and some others; about 19% of the full set was active somewhere. Unless noted, calls come from the whole dose curve; as a rule, active = well fitted curve in the direction sought with a large enough effect; inconclusive = small, poorly fitted or top-dose-only effect, or another doubt; inactive = no such curve, though single readings can be large; an effect the other way counts as inactive or inconclusive.

SMILES	TDP1 inh	TGFb inhibitor	TDP1 cell noCPT	IL1B secr inh	DT40 TDP1 CPT	HepG2 tox
FC(F)(F)c1ccccc1-c1cncnc1NCCN1CCOCC1	/	/	1.46µM*	/	1.03µM*	/
C=CCC1(CC=C)CCCN1C(=O)c1cc(COc2ccc(F)c(F)c2)on1	/	-22.4%	?	-8.4	18.4µM*	-3.4%
COc1ccc(N2C(=O)/C(=C/c3ccc([N+](=O)[O-])cc3)C=C2c2ccccc2)cc1	9.5%	2.7%	2.91µM*	?	3.66µM*	-13.0%
CCC(C)N1C(=O)N(c2cccc(Cl)c2)C(C)(O)CC1(C)C (centres undefined)	/	14.3%	-29.1%	-2.4	?	2.2%
O=C(NNc1ccccc1)Nc1cc(Cl)ccc1Cl	/	6.0%	-21.7%	-97.3*	-26.6%	-28.0%
CCCCC(O)(CCCC)C(=O)NN(C(=O)OCC)c1ccccc1	2.7%	-11.5%	?	-10.0	?	-4.5%
COc1ccc(OC)c(/C(C)=N/Nc2ccc(C(=O)O)cc2)c1	/	-4.4%	-11.5%	29.0	-6.5%	6.8%
CCc1cccc(NC(=O)COC(=O)c2c(C)nn(-c3ccccc3)c2C)c1	/	9.9%	?	7.5	-26.8%	-2.6%
O=[N+]([O-])c1cccc(-c2nc3ccccc3s/c2=N/O)c1	1.3%	-2.3%	?	-81.1*	-14.0%	-36.8%
C/C(=N\OCC(=O)OCC(=O)N(C)c1ccccc1)c1ccc2c(c1)OCO2	1.5%	9.4%	1.0%	-3.1	-13.4%	5.1%
Cc1ccccc1NC(=O)CCc1c(C)nn(-c2ccc(N3CCCCC3)nn2)c1C	0.2%	-2.2%	20.6µM*!	0.5	16.4µM*	-13.8%
O=C(CCCc1nc(-c2ccco2)no1)Nc1ccccc1[N+](=O)[O-]	5.7%	17.4%	-21.2%	/	-3.7%	-14.1%
CCOC(=O)c1cc2c(ccn2C)n1CC(=O)N1CCN(c2cccc(C(F)(F)F)c2)CC1	5.2%	15.5%	16.4µM*	-0.6	16.4µM*	-8.0%
O=C(Cc1ccc(Cl)cc1)N/N=C/c1c(Cl)cccc1Cl	2.3%	-21.4%	?	14.4	-19.8%	14.1%
CNc1nc(N/N=C/c2cc([N+](=O)[O-])ccc2F)nc(Nc2ccccc2)n1	/	-27.9%	7.31µM*	-96.6*	13µM*	-26.2%
CC(=O)c1cccc(S(=O)(=O)NC2CCSc3ccccc32)c1 (centres undefined)	12.0%	-12.6%	11.6µM*	35.7	?	-6.4%
O=C(Nc1ccccc1C(F)(F)F)c1ccc2oc(=O)c(S(=O)(=O)c3ccc(F)cc3)cc2c1	-1.2%	?	-22.8%	/	-23.7%	-50.4%
O=C(CN1CCN(S(=O)(=O)c2cc(Cl)ccc2Cl)CC1)Nc1cccc(F)c1	-5.5%	?	?	/	?	-30.8%
CCC(C(=O)NCCCc1ccccc1)n1nc(C)c2c(C)n(-c3ccccc3)nc2c1=O (centres undefined)	0.5%	-29.7%	-27.7%	12.5	?	-17.9%
COc1ccccc1N1CCN(C(=O)C2CCN(S(=O)(=O)c3ccc(Cl)cc3)CC2)CC1	4.9%	-24.0%	20.6µM*	-18.4	?	-0.9%
O=C(CNC(=O)c1ccc(S(=O)(=O)N2CCCC2)cc1)N/N=C/c1c(Cl)cccc1Cl	5.1%	-12.9%	?	-58.0*	?	-22.7%
COc1ccccc1C1N=C(Nc2nc3ccccc3o2)NC2=C1C(=O)CC(C)(C)C2 (centres undefined)	1.3%	-10.4%	?	/	?	2.9%
CCCCOc1ccc(C2(C)NC(=O)NC2=O)cc1 (centres undefined)	/	0.5%	18.4µM*	10.7	?	8.4%
CCc1ccccc1NC1c2ccccc2C(=O)N1Cc1ccco1 (centres undefined)	5.3%	5.1%	?	4.9	-4.7%	7.4%
C[C@H](O)[C@@H]1CN2CCc3c([nH]c4ccccc34)[C@@H]2C[C@@H]1N(C)C(=O)Nc1cccc2ccccc12	/	?	?	-20.7	?	-15.1%
SMILES	TDP1 inh	TGFb inhibitor	TDP1 cell noCPT	IL1B secr inh	DT40 TDP1 CPT	HepG2 tox
Cc1ccccc1-c1nc(CS(=O)(=O)CC(=O)NC2CCCC2)c(C)o1	6.4%	-16.6%	-20.0%	13.0	2.5%	-11.1%
CC(Oc1ccc(Cl)cc1)c1ccnn1S(=O)(=O)c1ccc(Cl)cc1 (centres undefined)	-5.6%	-20.4%	-14.5%	-21.3	-12.3%	-20.3%
CC[C@]12c3[nH]c4ccc(OC)cc4c3CCN1C(=O)C(CC(=O)NCC13CC4CC(CC(C4)C1)C3)C[C@@H]2C(=O)N1CCN(C(=O)C2CC2)CC1 (some centres undefined)	4.9%[56.1 µM]	?	?	-25.6	?	3.4%
CCCNC(=O)c1cc2c(c(-c3cccc(-c4ccccc4F)c3)n1)[C@@H](CCO)N(C(=O)CC1CC1)C2	/	/	?	-16.1	25.9µM*	/
C=CC[C@@]12C=C(OC)C(=O)C(OC)=C1O[C@H](c1ccc3c(c1)OCO3)[C@H]2C	/	1.1%	-17.5%	-13.3	-23.3%	-6.1%
O=S(=O)(NCCc1csc2nc(-c3ccc(Cl)cc3)nn12)c1cccs1	2.6%	-33.7%	14.6µM*	/	18.4µM*	-23.2%
CCOC(=O)c1ccc(N2C(=O)c3n[nH]c(-c4cccs4)c3C2c2ccc(O)c(OC)c2)cc1 (centres undefined)	2.3%	?	20.6µM*	/	?	-51.3%
Cc1ccc(N2CCN(C(C(=O)Nc3c(C)cccc3C)c3cc4ccccc4o3)CC2)cc1 (centres undefined)	/	/	13µM*	4.0	13µM*	/
COc1ccc(CN2CCOc3ccc(C(O)c4cccnc4)cc3C2)cc1O (centres undefined)	/	/	-18.7%	/	3.7%[9.04 µM]	/
CCC1CN(C(=O)Nc2cccc3c2CCCC3)c2cc(Cl)ccc2O1 (centres undefined)	-5.2%	?	20.6µM*	/	?	-27.2%
CC(=O)Nc1ccc2nc(-c3cccs3)[nH]c2c1	5.8%	1.1%	-18.2%	18.1	-9.6%	3.3%
Cc1cc(C)c(C#N)c(SCC(=O)c2ccccc2)n1	-6.0%	10µM*	-46.0%	-11.5	16.4µM*	-9.0%
COc1ccc(NC(=O)C(=O)c2cn(CC(=O)N3CCCC3)c3ccccc23)cc1	6.0%	?	0.231µM*	124.6	0.411µM*	-16.9%
O=C(CCc1ccccc1)NCc1ccc2c(c1)CCN2C(=O)c1ccc(Cl)cc1	-2.5%	-3.8%	-3.8%	/	-10.7%	-1.3%
COc1ccc(C2=CC(=O)C[C@H](c3ccc(OC)c(OC)c3)C2)cc1	4.4%	-8.3%	18.4µM*	-29.1	13µM*	-12.2%
COc1cc(NC(=O)NCCn2nnc3cc(S(=O)(=O)N(C)C)ccc32)cc(OC)c1	6.2%	-1.9%	-2.6%	/	-24.3%	-1.7%
